IMPase cell inh – membrane-permeable compound that blocks inositol monophosphatase | inhibition (IP1 accumulation), % at 46.1 µM | P97697 | CHO-M1 cells, IP1 accumulation, HTRF TR-FRET ratio | 120,000 tested, under 10 active; active means well fitted curve in the direction sought with a large enough effect in the signal ratio, not every such curve was filed as active; inconclusive means small, poorly fitted or top-dose-only effect, or a change in a side signal; inactive means no such curve, though single readings can be large or run the other way; the % refers to the signal ratio;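 further: cells stimulated with carbachol in lithium chloride buffer; plate controls were DMSO basal wells for no effect and reference inhibitor wells for full effect; higher means more IMPase inhibition seen as more IP1 and lower FRET ratio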
Target sequence (P97697 whole entry, looked up): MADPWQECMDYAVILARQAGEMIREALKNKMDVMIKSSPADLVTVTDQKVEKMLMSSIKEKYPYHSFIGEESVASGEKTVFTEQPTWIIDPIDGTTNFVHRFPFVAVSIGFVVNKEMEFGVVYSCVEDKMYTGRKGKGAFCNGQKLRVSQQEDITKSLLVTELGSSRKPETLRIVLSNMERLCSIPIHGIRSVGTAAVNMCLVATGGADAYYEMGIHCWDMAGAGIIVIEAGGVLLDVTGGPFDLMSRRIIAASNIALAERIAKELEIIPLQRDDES
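Cellular IMPase inhibition is scored as a rise in cytosolic IP1, detected by competitive TR-FRET between d2-labelled IP1 and a europium anti-IP1 antibody. M1-expressing CHO cells were stimulated with carbachol for 30 min at 37C, with lithium (50 mM LiCl) present in the buffer.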
IMPase Li cell – cell-permeable IMPase inhibitors with lithium potentiation | actives 0.35% (n = 210,000) | Potency, µM (series often up to 59.4 µM), for the others: at the top dose activity, negative = IMPase inhibition, usual class: inhibitors | AID 1457 | CHO-M1 cells, IP1 TR-FRET (IP-One), carbachol + lithium;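 further: IP1 builds up when IMPase is blocked and the TR-FRET signal falls; potency means the concentration at half of the fitted maximal effect; plate controls were basal vehicle for no effect and high inhibitor control for full effect; nearly all actives have a fitted effect of over 50% in size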
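Concentration–response in CHO-M1 cells, lithium-potentiated; 30 min at 37C. IP1 detected by competitive TR-FRET after 10 min lysis at RT. Hill-fitted AC50.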
HPGD inh – HPGD (human) dehydrogenase inhibition; P15428; purified HPGD, NADH fluorescence kinetic, PGE2 substrate; actives 4.3% (n = 150,000); Potency, µM, without a hit: at the highest dose activity change, negative = inhibition, hits mostly inhibitors; active means well fitted inhibition curve with a large enough effect, not every such curve was filed as active; inconclusive means small, poorly fitted or top-dose-only effect, or another doubt; inactive means no such curve, though single readings can be large or run the other way; further: potency means the concentration at half of the fitted maximal effect; on the % scale 0 is the no-effect control and ±100 the full control effect
Target sequence (P15428 whole entry, looked up): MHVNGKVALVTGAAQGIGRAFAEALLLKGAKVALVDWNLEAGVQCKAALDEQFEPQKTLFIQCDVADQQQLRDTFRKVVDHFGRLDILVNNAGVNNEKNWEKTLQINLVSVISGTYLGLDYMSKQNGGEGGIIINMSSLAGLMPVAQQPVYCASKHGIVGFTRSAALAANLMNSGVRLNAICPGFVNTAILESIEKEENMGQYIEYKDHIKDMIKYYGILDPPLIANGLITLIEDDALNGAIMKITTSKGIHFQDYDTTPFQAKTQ
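20 nM HPGD preincubated 15 min at room temperature with compound in 50 mM Tris-HCl pH 8, 0.01% Tween 20. Started with 1 mM NAD+ and 30 uM prostaglandin E2; NADH fluorescence (360/450 nm) read 5 times over 30-s intervals, last minus first.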
ALDH1A1 inh – blocks purified human ALDH1A1 activity. Purified ALDH1A1, NADH fluorescence, propionaldehyde substrate. Potency, µM (doses to about 75.3 µM), for the others: at the highest dose activity, negative = inhibition, most hits filed as inhibitors. P00352. actives 7.3% (n = 220,000). AID 1030; active means well fitted inhibition curve with a large enough effect, not every such curve was filed as active; inconclusive means small, poorly fitted or top-dose-only effect, or another doubt; inactive means no such curve, though single readings can be large or run the other way;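 further: potency means the concentration at half of the fitted maximal effect; plate controls were no enzyme wells and a reference inhibitor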
HTT aggregate – reduces HttQ103-GFP aggregates in PC12 cells; PC12 HttQ103-GFP aggregates, Acumen cytometry, 40 h; Potency, µM (doses to about 46.1 µM), without a hit: at the highest dose activity change, negative = inhibition, usual class: inhibitors; actives 1.1% (n = 220,000); AID 1688; further: potency means the concentration at half of the fitted maximal effect; on the % scale 0 is the no-effect control and ±100 the full control effect; nearly all actives have a fitted effect of over 60% in size
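Ecdysone-promoter PC12 model expressing HTT exon 1 Q103 fused to GFP, induced by tebufenozide at 100 nM final. Compounds titrated; aggregates sized 1–25 µm scored on a 488 nm laser cytometer.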
HTT cytoprotect – protects HTT-Q103 PC12 cells, measured by ATP. PC12 HTT-Q103 induced, cytoprotection, ATP luminescence, 40 h. Potency, µM (series often up to 56.4 µM), for inactives: cytoprotection (ATP increase), actives largely listed as activators. actives 0.14% (n = 230,000); further: potency means the concentration at half of the fitted maximal effect; % of control where 0% means no effect; nearly all actives have a fitted effect of over 45% in size
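ATP quantification (ATPlite) reports survival of PC12 cells in which tebufenozide, 100 nM final, switches on Htt exon 1 with 103 glutamines linked to GFP; compounds are titrated.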
The depositor's hits bear a star; ? = inconclusive; · = no result given; ! = not confirmed by another sample; [ ] = dose if it differs, or a comment. An excerpt weighted towards active compounds, which were near 9.4% of everything screened. Unless noted, the call rests on the fitted dose curve; in most records, active means well fitted curve in the direction sought with a large enough effect; inconclusive means small, poorly fitted or top-dose-only effect, or another doubt; inactive means no such curve, though single readings can be large; an effect the other way counts as inactive or inconclusive.

SMILES	IMPase cell inh	IMPase Li cell	HPGD inh	ALDH1A1 inh	HTT aggregate	HTT cytoprotect
O=C(O)C(Sc1ccc(Cl)cc1)Sc1ccc(Cl)cc1	·	-1%	-13%	10%[13.5 µM]	·	4%[10 µM]
c1coc(CN=C2NC(=NCc3ccco3)c3ccccc32)c1	1	24%[38.3 µM]	-25%	25µM*	-2%	-22%
O=C(O)/C=C\[C@H](O)c1ccc(Cl)cc1	-1	·	·	·	·	-18%[1.9 µM]
Nc1nc(N)c2nn(-c3ccc(C(=O)O)cc3)nc2n1	·	5%	?	?	·	9%[10 µM]
COc1ccc(OCCC(=O)N2CCCCC2)cc1	7	23%[38.3 µM]	16µM*	1%	-7%	-9%
O=c1[nH]c(-c2ccccc2)cs1	·	-3%	-1%	15%	-11%	·
O=c1c2c3c(sc2n(CCN2CCCCC2)c(=O)n1Cc1ccco1)CCCCC3	11	40%[38.3 µM]	-16%	5.6µM*	-27%	-7%
O=c1c2ccccc2oc2cc(O)c([C@@H]3COC[C@@H](CO)[C@@H](O)[C@@H](O)[C@H]3O)c(O)c12	·	·	·	·	·	-7%
Cc1ccc(S(=O)(=O)CCSc2nc(C)cc(C(F)(F)F)c2C#N)cc1	-8	11%	-27%	0.35µM*	?	20%[10 µM]
COc1ccc(NC(=O)C2CC(=O)n3cnnc3S2)cc1 (stereo not drawn)	-2	23%[38.3 µM]	18µM*	0.71µM*	4%	-6%
COc1cccc([C@@H]2Oc3ccc(OC)cc3C(=O)[C@H]2OC(=O)NS(=O)(=O)c2ccc(F)cc2)c1	·	2%	-17%	3%	·	-75%
COc1ccc(C(=O)NCCn2cc(SCC(N)=O)c3ccccc32)cc1	·	·	·	·	-8%[9.22 µM]	0%[10 µM]
CCC(=O)NC(=S)Nc1ccc(NC(=O)COc2ccccc2)cc1	-3	-3%	-17%	25µM*	7%	-8%[10 µM]
CC(C)N(C(=O)CSc1nnc(-c2cc3ccccc3cc2O)n1Cc1ccco1)C(C)C	5	21%[38.3 µM]	-20%	-6%	-30%	12%[1.9 µM]
CN(C)N1C(N)=C(C#N)C(c2cccs2)C2=C1CC(C)(C)CC2=O (stereo not drawn)	·	1%	·	10µM*	15%	?
C[C@H](N)C1CCC(C(=O)Nc2ccncc2)CC1 (stereo partly drawn)	2	·	·	·	·	8%[1.9 µM]
Cc1cccc(OCC(=O)Nc2cccc(C(=O)Nc3ccccc3C(=O)O)c2)c1	·	16%	?	5.6µM*	15%	8%[10 µM]
CC(C)C12CN3CC(C(C)C)(CN(C1)C3c1ccc(Cl)cc1)C2=O (stereo not drawn)	-7	·	·	·	·	·
CCCCNc1nc(C)nc2c1nc(-c1ccccc1)n2C1CCN(Cc2ccccc2)C1 (stereo not drawn)	·	16%	-21%	?	·	-30%
Cc1ccc(S(=O)(=O)CC2CSc3nc4ccccc4n32)cc1 (stereo not drawn)	2[1.84 µM]	39%[38.3 µM]	-9%	-8%	7.1µM*	4µM*
CCCN(CCC)C(=O)c1ccc2c(c1)OCO2	12	0%	25µM*	4%	-15%	9%[10 µM]
CN1CCN(c2ncc3ncc(=O)n(C[C@H]4CCCO4)c3n2)CC1	·	-5%	·	?	·	14%
Cc1ccc(-n2[nH]c(C)c(C=Nc3ccc(S(=O)(=O)Nc4nc(C)cc(C)n4)cc3)c2=O)c(C)c1	-1	1%	22µM*	-18%	-16%	17%[10 µM]
Cc1nn2c3ccccc3n(CC(=O)c3cccs3)c2nc1=O	·	4µM*	·	-10%	-1%[9.22 µM]	5%[10 µM]
C[C@](N)(Cc1ccc(O)c(O)c1)C(=O)O	-4	0%	?	5.6µM*!	11%	-48%
SMILES	IMPase cell inh	IMPase Li cell	HPGD inh	ALDH1A1 inh	HTT aggregate	HTT cytoprotect
CCN(CC)CCNC(=O)c1ccc2c(c1NCCO)C(=O)c1ccccc1C2=O	·	·	·	·	-25%[9.22 µM]	-67%[10 µM]
COc1ccc2c(c1)Cc1sc(NC(=O)c3ccccc3C)nc1-2	1	·	·	·	·	·
OCC1OC([S-])[C@H](O)C(O)C1O.[Au+] (stereo partly drawn)	·	7%	-25%	?	17%	2%
O=C(Nc1ccc(CN2CCOCC2)cc1)c1ccc(-c2ccc(Cl)cc2Cl)o1	·	15%	·	10µM*	?	-44%
Cc1cccc(C)c1NC(=O)CN(Cc1ccc(Br)cc1)S(=O)(=O)c1ccccc1	1	·	·	·	·	·
Cc1cc(C)c(S(=O)(=O)/N=C2\C=CC(=O)C(Cl)=C2)c(C)c1	5	21%[38.3 µM]	20µM*	?	4%[1.84 µM]	-11%

Compound activity from PubChem BioAssay.
